Screens deposited in PubChem BioAssay by The Scripps Research Institute Molecular Screening Center.
FBW7 activator: FBW7 E3 ligase activators, primary screen, biochemical, AlphaScreen, human | 650,000 compounds, 0.13% hits | F-box/WD repeat-containing protein 7 (Homo sapiens), Q969H0 | normalized activity (activation), % at 26.1 µM | AlphaScreen FBW7–phospho-cyclin E peptide binding, activator screen; in the data active = normalized activity above about 1.9%;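 also: purified mutant Fbw7 with reduced substrate affinity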
TEAD-YAP inh: TEAD-YAP interaction inhibition, primary screen, TEAD-YAP interaction inhibitor project, luminescence, HEK-TIYL cells; 640,000 compounds, 1.4% hits; AID 1259422, 2018; TEAD-Gal4/YAP UAS-luciferase luminescence; inhibition, % at 9.12 µM; in the data active = inhibition above about 32%
GPR151 activ: activators of human GPR151, primary screen, cell-based, PathHunter beta-arrestin, luminescence; 650,000 compounds, 1% hits; AID 1508602, 2020; activation, % at 11.2 µM; G-protein coupled receptor 151 (Homo sapiens), Q8TDV0; PathHunter beta-arrestin GPR151 cells; in the data active = activation above about 4.9%
MITF inh: MITF inhibitors, primary screen, biochemical, AlphaScreen, human. 650,000 compounds, 0.91% hits. AlphaScreen MITF homodimerization, bead proximity signal. Microphthalmia-associated transcription factor (Homo sapiens), O75030. inhibition, % at 2.6 µM; in the data active = inhibition above about 50%
Hits are given with their value; - = inactive; ! = not active in a repeat. Sampled rows, rich in hits. Any-hit rate of the full collection: about 3.5%.

SMILES	FBW7 activator	TEAD-YAP inh	GPR151 activ	MITF inh
CCOC(=O)c1oc2ccccc2c1NC(=O)C1CCCCC1	-	-	-	-
Cc1ccc2nc(-c3cccc(Cl)c3)cn2c1	-	77	-	-
CCNc1nccc(NCc2cccc(C(F)(F)F)c2)n1	-	37	-	-
COc1ccc(-c2noc(CN(Cc3ccccn3)CC3CCCO3)n2)c(OC)c1OC (configuration not stated)	-	39	-	-
O=C(Nc1ccc(Oc2ccccc2)cc1)c1cccc(-c2ccc(N3CCOCC3)nc2)c1	-	-	-	-
CCOC(=O)c1ccccc1NC(=O)CSc1n[nH]c(N)n1	-	-	-	-
O=C(Nc1cccnc1)C(=O)Nc1ccc2c(c1)OCCO2	-	59	-	-
O=[N+]([O-])CC(c1ccccc1)c1c[nH]c2ccccc12 (configuration not stated)	-	45.8	-	-
O=C(Cc1ccc(N2CCC(NCc3nn[nH]n3)CC2)cc1)N1CCCC1	-	-	-	-
Cc1cc(Cl)c(S(=O)(=O)N2CCSCC2)cc1OCC(=O)NC1CCCCC1	-	38	-	-
Cc1ccccc1C(=O)N/N=C/c1cccc(O)c1O	-	58.6	-	-
C=CCOc1ccc(/C=N/NC(=O)C(=O)Nc2cccc(C(F)(F)F)c2)cc1	-	-	-	-
c1ccc(CNc2ccnc(Nc3ccc(N4CCOCC4)cc3)n2)cc1	-	41.4	-	-
O=C(/C=C/Nc1ccc(I)cc1)c1cccs1	-	41.1	-	-
Cc1c(C)c(C)c(CN2C(=O)C(=O)c3cc(Br)ccc32)c(C)c1C	-	-	-	-
CCOc1ccc(C(=O)NC(=S)Nc2ccccn2)cc1	-	86	-	-
Cc1cc(/C=C2\Sc3ccccc3N2C)cc(C)[n+]1N1CCN(C)CC1	-	73	-	-
O=C(CSc1nc2ccccc2c(=O)n1CCCN1CCCCC1)Nc1ccccc1Cl	-	-	-	-
Oc1ccc(/C=N/NC(=S)Nc2cccnc2)c(O)c1	-	-	-	119
CC(=O)c1ccc(NC(=O)Nc2cccc(C(=O)O)c2)cc1	-	51	-	-
CCNC(=O)N1CCN(Cc2ccccc2)CC1C(=O)NCC(=O)OC (configuration not stated)	-	-	-	-
NNc1nc(-c2ccncc2)nc2ccccc12	-	-	-	-
CCOC(=O)C1=CN(Cc2ccc(OC)cc2)C=C(C(=O)OCC)C1c1ccccc1OCc1ccccc1	2.2	-	-	-
CCCCCOc1ccc(NC(=O)CSc2cccc3cccnc23)cc1	-	37.3	-	-
O=C1CCCN1c1ccc(S(=O)(=O)Oc2ccc(Cl)cc2Cl)cc1	-	61	-	-
SMILES	FBW7 activator	TEAD-YAP inh	GPR151 activ	MITF inh
COc1ccc(C(=O)Cn2ccsc2=N)cc1	-	-	-	-
COc1cc(COc2cccc3ccc(N4CCN(C(=O)c5ccco5)CC4)nc23)cc(OC)c1	-	35	-	-
CNC(=O)c1ccccc1Nc1cc(Nc2ccc(C(=O)N3CCOCC3)cn2)ncc1C(F)(F)F	-	86	-	-
Cc1ccc(NC(=O)CSc2nnc(-c3cccnc3)s2)cc1	-	-	-	-
CCC(C)(C(=O)NC1CCCC1)N(Cc1ccco1)C(=O)CNC(C)=O (configuration not stated)	-	-	-	-
O=C(N/N=C/c1ccncc1)C1COc2ccccc2O1 (configuration not stated)	-	-	-	-
Cc1cc(C(=O)COC(=O)c2ccc(CN3CCOCC3)cc2)c(C)n1-c1ccccc1	-	-	-	-
Cc1cc(NC(c2cccc(Br)c2)c2ccc3cccnc3c2O)no1 (configuration not stated)	-	84	-	-
COC(=O)C1=CN(Cc2ccc(F)cc2)C=C(C(=O)OC)C1c1ccccc1Cl	-	-	-	-
O=C(CN1CCCC1)NCC1Cc2cc(-c3cnccn3)ccc2O1 (configuration not stated)	-	-	-	-
C/C(=N\NC(=O)c1cc(C)nc2ccccc12)c1ccccc1O	-	53.3	-	-
COc1ccc2c(c1)C(=O)c1cc(OC)ccc1-2	-	-	-	-
COc1ccc(NC(=O)c2sc3nc4c(cc3c2N)C(=O)CCC4)c(OC)c1	-	-	-	-
O=C(N/N=C/c1ccc(Br)cc1)C1COc2ccccc2O1 (configuration not stated)	-	37	-	-
c1ccc(-n2cnc3c(NCc4nc5ccccc5[nH]4)nc(-c4ccc(N5CCOCC5)nc4)nc32)cc1	-	44	-	-
Clc1ccccc1CN1CCN(c2ccccn2)CC1	-	-	-	-
